Test results: PubChem BioAssay AID2240 (Broad Institute, 2010)
In all, about 37,000 compounds went through this assay and about 100 (0.27%) were called active. The full list was thinned out, with actives kept by preference. Unmarked numbers belong to inactive results. Cut-off read from the data, not from the text of the source: active = inhibition above about 85%; inconclusive = no clear call, values can overlap the other calls; inactive = below about 68%.

Assay: blocks MITF activity, primary screen, MITF inhibitor project, cell-based, luminescence (AID 2240);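 note: human melanocyte line stably carrying TRPM1 promoter luciferase reporter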
Details: TRPM1 promoter luciferase, 24 h, stronger effect = higher value, concentration not given here

Row | Compound | inhibition
1 | Cc1cc(C)c2c(c1)CC(C)(C)c1[nH]c(-c3ccccc3)nc1-2 | 12.3%
2 | CC(C)(O)C(O)COc1c2occc2cc2ccc(=O)oc12 (stereo not drawn) | -25%
3 | C[C@@H]1CN([C@@H](C)CO)C(=O)c2cc(NC(=O)Nc3ccccc3)ccc2O[C@H]1CN(C)C(=O)Nc1ccc(F)cc1 | 3.76%
4 | C[C@@H]1CN([C@H](C)CO)C(=O)c2cc(NC(=O)Nc3ccccc3)ccc2O[C@@H]1CN(C)Cc1ccc(Cl)c(Cl)c1 | 34.3%
5 | Cc1ccc(-c2nnc(SCC(=O)Nc3ccccc3OC(F)F)o2)cc1 | -24.6%
6 | COc1ccc(CCNc2nc(-c3cccc(NC(C)=O)c3)cs2)cc1OC | 15.8%
7 | COc1ccc(C)cc1S(=O)(=O)N(C)CC(=O)Nc1ccc(Br)cc1F | 8.55%
8 | O=C(CN1CCOCC1)Nc1ccc(NC(=O)CN2CCOCC2)c(Cl)c1 | -25.8%
9 | O=C(CSc1nc2c(c(C(F)(F)F)n1)CCCC2)N1c2ccccc2Sc2ccccc21 | 11%
10 | COc1ccc(CN(C)C[C@H]2Oc3ccc(NC(=O)CCN4CCOCC4)cc3C(=O)N([C@@H](C)CO)C[C@H]2C)cc1 | 9.34%
11 | C[C@H]1CN([C@@H](C)CO)C(=O)Cc2cc(NS(C)(=O)=O)ccc2O[C@@H]1CN(C)CC1CC1 | -11.8%
12 | COc1ccc(S(=O)(=O)N(C)C[C@H]2Oc3ccc(NC(=O)C4CC4)cc3CC(=O)N([C@@H](C)CO)C[C@@H]2C)cc1 | -12.4%
13 | Cc1ccc(S(=O)(=O)N(C)C[C@H]2Oc3c(NS(=O)(=O)c4ccc(Cl)cc4)cccc3C(=O)N([C@H](C)CO)C[C@@H]2C)cc1 | 0.159%
14 | Cc1cccc(NC(=O)CSc2nc3c(cc2C#N)CCCCC3)c1 | 0.0416%
15 | Cc1cc([N+](=O)[O-])nn1CC(=O)NC(C)C | 8.94%
16 | C[C@H](CO)N1C[C@H](C)[C@H](CN(C)C(=O)Nc2ccc(C(F)(F)F)cc2)Oc2ccc(NC(=O)Nc3ccccc3)cc2C1=O | 43%
17 | Cc1ccc(C)c(NC(=O)CSc2nc(C)nc3sc(C)c(C)c23)c1 | 3.61%
18 | C[C@@H]1CN([C@@H](C)CO)C(=O)c2cccc(NC(=O)c3nc4ccccc4s3)c2O[C@@H]1CN(C)Cc1ccc(Cl)c(Cl)c1 | 10.3%
